PLAP act – activates human placental alkaline phosphatase. P05187. purified PLAP enzyme, luminescent substrate read-out; active compounds read high. activation fold at 20 µM. actives 1.2% (n = 96,000). AID 696; in the data active = activation fold above about 2
HePTP inhibitor – inhibitors of human HePTP phosphatase; inhibition, % at 20 µM; AID 521; recombinant HePTP phosphatase activity, OD absorbance; actives 0.64% (n = 110,000); in the data active = inhibition above about 50%;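 also: plate controls were vehicle for no effect and reference inhibitor for full effect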
BAP1 block – human BAP1 deubiquitinase inhibition. recombinant BAP1, Ub-AMC hydrolysis fluorescence kinetic; active compounds read low. calls only at 20 µM. actives 0.48% (n = 72,000);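 active = activity remaining at or below 50% of control, provided the compound also passes the data quality filters; inactive = the rest, including low values that fail the filters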;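 also: 100% = DMSO wells rate and 0% = substrate alone blank rate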
Target sequence (Q92560 whole entry, looked up): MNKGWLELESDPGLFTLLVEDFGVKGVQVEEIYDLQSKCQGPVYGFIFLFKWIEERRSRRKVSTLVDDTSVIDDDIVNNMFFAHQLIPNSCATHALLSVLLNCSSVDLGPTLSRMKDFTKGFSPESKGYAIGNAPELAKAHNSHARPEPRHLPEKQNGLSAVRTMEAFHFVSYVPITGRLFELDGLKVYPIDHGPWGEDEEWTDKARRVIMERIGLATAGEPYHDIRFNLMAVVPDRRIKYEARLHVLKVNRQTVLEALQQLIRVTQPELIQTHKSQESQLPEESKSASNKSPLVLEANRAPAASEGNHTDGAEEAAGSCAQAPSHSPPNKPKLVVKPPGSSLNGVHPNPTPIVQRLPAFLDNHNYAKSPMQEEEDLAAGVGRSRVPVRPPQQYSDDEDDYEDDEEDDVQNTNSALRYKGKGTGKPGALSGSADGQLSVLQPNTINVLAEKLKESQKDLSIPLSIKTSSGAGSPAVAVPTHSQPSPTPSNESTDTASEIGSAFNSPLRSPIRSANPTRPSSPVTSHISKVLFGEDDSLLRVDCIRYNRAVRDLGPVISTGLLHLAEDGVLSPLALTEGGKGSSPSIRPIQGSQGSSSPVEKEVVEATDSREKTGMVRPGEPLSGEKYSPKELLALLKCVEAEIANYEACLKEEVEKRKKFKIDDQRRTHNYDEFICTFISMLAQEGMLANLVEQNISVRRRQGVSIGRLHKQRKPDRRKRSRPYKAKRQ
Cdc25B block – human M-phase inducer phosphatase 2 inhibition. P30305. recombinant Cdc25B, OMFP fluorescence Ex485/Em525. inhibition, %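 (compounds tested at 10 µM final in the well)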. actives 0.1% (n = 65,000); in the data active = inhibition above about 50%
MKP-1 inh – inhibitors of human MKP-1 phosphatase; P28562; recombinant MKP-1, OMFP hydrolysis fluorescence; actives 0.15% (n = 65,000); inhibition, %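 (compounds tested at a single concentration somewhere between 10 and 100 µM)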; AID 374;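 active = inhibition above about 50%, limit read from the data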;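 also: 0% = DMSO max control wells and 100% = wells with enzyme stopped by NaOH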
Active calls of the source: *. Shown are actives, neighbours in structure and some others; about 1.4% of the full set was active somewhere.

What do the screens show for `CCc1nc(SCC(=O)NNC(=O)C(C)C)c2ccccc2n1`?
PLAP act: 2*

How did CCC1CCC/C1=N\NC(=O)c1cc(C)[nH]n1 (stereo unspecified) do in these assays?
PLAP act: 2.3*

Results for Cc1ccc(C(=O)NNC(=O)C2CCN(Cc3ccc(Cl)c(Cl)c3)CC2)cc1 ?
PLAP act: 1.1

What do the screens show for `COc1ccc(Cn2nnnc2CN(Cc2cc3ccc(C)cc3[nH]c2=O)C2CCCC2)cc1`?
PLAP act: 0.9; HePTP inhibitor: 8; BAP1 block: inactive; Cdc25B block: -15; MKP-1 inh: -14

Results for Cc1ccc(OCC(=O)Oc2ccc(C(=O)c3ccccc3)cc2C)c(C)c1 ?
HePTP inhibitor: 104*

How did CCN(CCNC(=O)C1CCN(Cc2nc(-c3cccc(Cl)c3)oc2C)CC1)c1ccccc1 do in these assays?
PLAP act: 2*; HePTP inhibitor: 8; BAP1 block: inactive; Cdc25B block: -36; MKP-1 inh: 27

Results for Cc1ccc(Cl)cc1NC(=O)CSc1nc2ccc([N+](=O)[O-])cc2s1 ?
HePTP inhibitor: 5

How did O=C(N/N=C/c1cc(Cl)cc([N+](=O)[O-])c1O)c1ccc2c(c1)OCO2 do in these assays?
HePTP inhibitor: 103*

What do the screens show for `COc1ccc(S(=O)(=O)NNC(=O)c2cc3cc4ccccc4nc3s2)cc1`?
PLAP act: 2*

Results for COc1ccc(OC)c(Nc2nc(-c3sc(C)nc3C)cs2)c1 ?
PLAP act: 2.1*; HePTP inhibitor: -4; BAP1 block: inactive; Cdc25B block: -13; MKP-1 inh: 21

Results for Cn1cc(Br)c(C(=O)NNC(=O)c2cccc(Br)c2)n1 ?
PLAP act: 2.3*

Results for O=C(CSc1nc2ccccc2n1Cc1ccccc1)N/N=C/c1ccc([N+](=O)[O-])cc1 ?
HePTP inhibitor: 86*

What do the screens show for `CCOC(=O)C1=C(O)/C(=C\c2ccccc2OC)N=C1C`?
HePTP inhibitor: -4

How did COc1ccc(C(=O)CSc2ncn[nH]2)cc1OC do in these assays?
PLAP act: 2.1*; HePTP inhibitor: -2; BAP1 block: inactive; Cdc25B block: -1; MKP-1 inh: 2

What do the screens show for `Cc1cccc(Nc2ncnc3nc[nH]c23)c1`?
HePTP inhibitor: 2; BAP1 block: inactive; Cdc25B block: 0; MKP-1 inh: 2

What do the screens show for `CCn1c(C)nc2cc(C(=O)n3cc(C(=O)c4cc(F)ccc4O)cn3)ccc21`?
PLAP act: 2.1*; HePTP inhibitor: 6; BAP1 block: inactive; Cdc25B block: -27; MKP-1 inh: 7

Results for CNC(=S)NNC(=O)Cn1ccc(C)n1 ?
PLAP act: 1.4

What do the screens show for `Oc1cccc(C=NC2CCCCC2)c1`?
HePTP inhibitor: 64*

Results for CC1=NN(C(=O)c2ccc(Cn3nc(C)cc3C)o2)C(O)(C(F)(F)F)C1 (stereo unspecified) ?
PLAP act: 2.2*

How did CCOc1cc(/C=C2\C(=O)NC(=O)N(c3ccc(Cl)cc3)C2=O)c(Br)cc1OC do in these assays?
HePTP inhibitor: -2

How did Cc1ccc2nc(SCc3nc4ccccc4[nH]3)[nH]c2c1 do in these assays?
HePTP inhibitor: -4

What do the screens show for `CCc1[nH]nc2c1C1(CCN(C(=O)c3ccccc3)CC1)C(C#N)=C(N)O2`?
PLAP act: 1.5; HePTP inhibitor: 6; BAP1 block: inactive; Cdc25B block: -9; MKP-1 inh: 5

What do the screens show for `CCCN1C(=O)/C(=C2\SC(N)=NC2=O)c2ccccc21`?
HePTP inhibitor: 8

What do the screens show for `CC1=C/C(=N\N=C2\NC(=O)C(CC(=O)Nc3ccc(C(=O)O)cc3)S2)CC(C)(C)C1` (stereo unspecified)?
HePTP inhibitor: 103*

How did O=C(/C=C/c1ccco1)Nc1cc(Cl)ccc1C(=O)O do in these assays?
HePTP inhibitor: 102*

Results for COc1ccc(OC)c(C(c2c(C)[nH]n(-c3ccccc3)c2=O)c2c(C)[nH]n(-c3ccccc3)c2=O)c1 ?
HePTP inhibitor: 104*

What do the screens show for `NC(=O)C1CCN(Cc2nc3cc(Cl)ccc3c(=O)[nH]2)CC1`?
PLAP act: 2*

How did CCN(CC)c1ccc(N2C(=O)/C(=C/c3ccc(C)cc3)SC2=S)cc1 do in these assays?
HePTP inhibitor: 1

How did O=C(c1ccc(Cn2cc(Br)cn2)o1)N1N=C(C(F)F)CC1(O)C(F)F (stereo unspecified) do in these assays?
PLAP act: 2*

How did CC1=NN(c2ccc(Cl)c(C(=O)O)c2)C(=O)/C1=C\c1ccco1 do in these assays?
HePTP inhibitor: 73*

What do the screens show for `COc1ccc(C)cc1NC(=O)CN1CCN(c2ccccc2F)CC1`?
PLAP act: 1.4; HePTP inhibitor: 44; BAP1 block: inactive; Cdc25B block: -20; MKP-1 inh: 1

Source: PubChem
